Structures are written as SMILES. Where “and” joins values, the source holds several entries; their conditions need not be identical. Equal entries are not always repeated. Records with an inconclusive call do not appear. Where a call stands in place of a potency, no number is given. Calls of active or inactive are those of the source. The call rests on the fitted dose curve.
Potency means the concentration at half of the fitted maximal effect.

A short description of this experiment: Cytotoxicity counterscreen for inhibitors of SARS-CoV-2 cell entry (AID 1645845). Further: nearly all actives have a fitted effect of over 50% in size. The settings on record: cell viability (SARS-CoV-2 entry assay cells); series mostly up to 57.1 µM. The text has this: Assay Provider: Wei Zheng, Ph.D.
National Center for Advancing Translational Sciences, National Institute of Health, Rockville, MD.
SARS-CoV-2 spike protein, within the viral envelope, mediates viral attachment and infection of host cells. The SARS-CoV-2 spike protein specifically binds to the host receptor ACE2 (Angiotensin-converting enzyme 2). This interaction promotes endocytosis of the viral particle, additional events lead to viral-host cell membrane fusion and release of the viral contents, allowing viral replication.
While SARS-CoV-2 requires BSL-3 facilities for live virus work, pseudo-typed partices (PP) that incorporate SARS-CoV-2 spike proteins without replication elements could facilitate studies on viral entry mechanisms in a BSL-2 setting. This PP cell entry assay could also enable screening of small molecule compound libraries in BSL-2 setting to identify inhibitors of SARS-CoV-2 cell entry. To eliminate false positive compounds, ATP content cytotoxicity assay was screened in the same cell line.
SEQUENCE No. (e.g., 1, 2, 3, etc.); […] (e.g., Cells, Incubation, Reagent, etc.); VALUE and DESCRIPTION.
1. Cells. Seed 1500 HEK293-ACE2 cells (Expi293F with stable expression of human ACE2) in 2 uL/well media (DMEM, 10% FBS, 1x L-glutamine, 1x Pen/Strep, 1 ug/ml puromycin) in white 1536-well assay plates (Greiner #782073).
2. Incubation. Incubate at 37 C with 5% CO2 overnight (~16 h).
3. Compounds. Dispense 23 nL/well compounds in DMSO via pin transfer.
4. Incubation. Incubate for 1 h at 37C 5% CO2.
5. Reagent. Dispense 2 uL/well of media (DMEM, 10% FBS, 1x L-glutamine, 1x Pen/Strep, 1 ug/ml puromycin).
6. Incubation. Incubate at for 48h at 37C 5% CO2
7. Reagent. Dispense 4 uL/well of ATPLite 1step luminescence assay reagent (PerkinElmer #6016739).
8. Incubation. Incubate for 15 min at room temperature.
9. Detection. Read luminescence signal (Viewlux plate reader, PerkinElmer). Data was normalized with wells containing cells as 100%, and wells without cells (media only control) as 0%.
For the compound `Nc1cc(-c2ccncc2)c[nH]c1=O`, the Potency result was “inactive”.
With `COC(=O)[C@@H]1CC2=CC(=O)CC[C@]2(C)[C@@]23O[C@@H]2C[C@@]2(C)[C@@H](CC[C@@]24CCC(=O)O4)[C@H]13` the entry was “inactive”; with `CC(=O)CCCCn1c(=O)c2c(ncn2C)n(C)c1=O`, “inactive”; with `O=NN(CCCl)C(=O)NC1CCCCC1`, “inactive”.
On to `CCc1c2c(nc3ccc(OC(=O)N4CCC(N5CCCCC5)CC4)cc13)-c1cc3c(c(=O)n1C2)COC(=O)[C@]3(O)CC`, for which the Potency entry is “inactive”.
With `CC(C)(C)NC(=O)[C@H]1CC[C@H]2[C@@H]3CC[C@H]4NC(=O)C=C[C@]4(C)[C@H]3CC[C@]12C` the entry was “inactive”; with `CNCC[C@@H](Oc1ccccc1C)c1ccccc1`, “inactive”; with `O=P1(NCCCl)OCCCN1CCCl` (stereo not given), “inactive”.
Then `CC(C)[N+](C)(CCOC(=O)C1c2ccccc2Oc2ccccc21)C(C)C`, with “inactive”.
On to `C[C@@H]1CC(=O)NN=C1c1ccc(NN=C(C#N)C#N)cc1`, for which the Potency result is “inactive”.
With `CC(C)NCC(O)c1ccc(O)c(O)c1` (stereo not given) the entry was “inactive”; with `C[n+]1ccccc1/C=N/O`, “inactive”; with `Clc1ccc2c(c1)C(N1CCNCC1)=Nc1ccccc1O2`, “inactive”.
With `CNCC(O)c1ccc(O)cc1` (stereo not given) the entry was “inactive”.
Then `CN1CCc2cccc3c2[C@H]1Cc1ccc(O)c(O)c1-3`, with “inactive”; and `NS(=O)(=O)Cc1noc2ccccc12`, with “inactive”; and `COC(=O)N[C@H](C(=O)N[C@@H](Cc1ccccc1)[C@@H](O)CN(Cc1ccc(-c2ccccn2)cc1)NC(=O)[C@@H](NC(=O)OC)C(C)(C)C)C(C)(C)C`, with “inactive”.
As to `C=C1CC[C@@]2(O)[C@H]3Cc4ccc(O)c5c4[C@@]2(CCN3CC2CC2)[C@H]1O5`, the Potency result is “inactive”.
With `CCOc1ccc2ccccc2c1C(=O)N[C@@H]1C(=O)N2[C@@H]1SC(C)(C)[C@@H]2C(=O)O` the entry was “inactive”.
Then `Nc1ccc(O)c(C(=O)O)c1`, with “inactive”; and `OC(Cn1cncn1)(Cn1cncn1)c1ccc(F)cc1F`, with “inactive”; and `CC/C(=C(\c1ccccc1)c1ccc(OCCN(C)C)cc1)c1ccccc1`, with “inactive”.
Then `COC(=O)C(c1ccccc1Cl)N1CCc2sccc2C1` (stereo not given), with “inactive”; and `Nc1ccncc1`, with “inactive”.
With `COc1nc(N)nc2c1ncn2[C@@H]1O[C@H](CO)[C@@H](O)[C@@H]1O`, the Potency result is “inactive”.
Then `NS(=O)(=O)c1cc2c(cc1C(F)(F)F)NCNS2(=O)=O`, with “inactive”.
With `CC(c1cc2ccccc2s1)N(O)C(N)=O` (stereo not given) the entry was “inactive”; with `Cc1oncc1C(=O)Nc1ccc(C(F)(F)F)cc1`, 8.91 µM (active); with `COCCCC/C(=N\OCCN)c1ccc(C(F)(F)F)cc1`, “inactive”.
With `CCOC(=O)[C@H](CCc1ccccc1)N[C@@H](C)C(=O)N1[C@H](C(=O)O)C[C@@H]2CCC[C@@H]21` the entry was “inactive”; with `COc1cc(NCc2ccc3nc(N)nc(N)c3c2C)cc(OC)c1OC`, 11.2 µM (active) and 1.12 µM (active).
Take `CC(C)NC[C@@H](O)COc1ccc(CC(N)=O)cc1`: the Potency entry is “inactive”.
With `COc1ccc(-c2cc(=S)ss2)cc1` the entry was “inactive”; with `CCCCc1oc2ccccc2c1C(=O)c1cc(I)c(OCCN(CC)CC)c(I)c1`, “inactive”; with `Clc1ccc(C(c2ccccc2Cl)C(Cl)Cl)cc1` (stereo not given), “inactive”.
With `CC(=O)Oc1cc2c(s1)CCN(C(C(=O)C1CC1)c1ccccc1F)C2` (stereo not given) the entry was “inactive”; with `Nc1nc2c(ncn2COCCO)c(=O)[nH]1`, “inactive”.
With `CNCCC(Oc1ccc(C(F)(F)F)cc1)c1ccccc1` (stereo not given), the Potency result was “inactive”.
Turning to `OC(CCN1CCCC1)(c1ccccc1)C1CCCCC1` (stereo not given), the Potency entry is “inactive”.
With `C[C@]12CC[C@@H]3c4ccc(O)cc4C[C@@H](CCCCCCCCCS(=O)CCCC(F)(F)C(F)(F)F)[C@H]3[C@@H]1CC[C@@H]2O` (stereo not given in full) the entry was “inactive”.

Values taken from PubChem BioAssay (NCATS).
